Measured values from PubChem BioAssay (Tox21).
Inconclusive results are not listed. Where a call stands in place of a potency, no number is given. Unmarked numbers belong to inactive results. Activity calls are given as the source filed them. Unless noted, calls come from the whole dose curve; as a rule, active = well fitted curve in the direction sought with a large enough effect in the repeat runs; inconclusive = weak or mixed curves; inactive = no such curve, though single readings can be large; an effect the other way counts as inactive or inconclusive.

Assays:
[1] = qHTS assay to identify small molecule antagonists of the thyroid receptor (TR) signaling pathway (AID 743065); note: series mostly up to about 70 µM; nearly all actives have a fitted effect of over 55% in size
Summary of the method: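 GH3.TRE-Luc rat pituitary cells carrying two TR response elements driving luciferase were plated for 4 h, given compound plus 1 nM T3 (final), and incubated 23.5 h at 37 C. ONE-Glo luminescence measured reporter inhibition; CellTiter-Fluor fluorescence tracked cytotoxicity.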

[2] = tested on: thyroid hormone receptor (rat, GH3 cells); assay: qHTS assay to identify small molecule agonists of the thyroid receptor (TR) signaling pathway (AID 743066; calls by dose curve)
[3] = qHTS assay to identify small molecule antagonists of the estrogen receptor alpha (ER-alpha) signaling pathway - cell viability counter screen (AID 743074; calls by dose curve;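 note: HEK293 cells carrying ER-alpha-UAS-bla reporter stimulated with 17beta-estradiol; nearly all actives have a fitted effect of over 45% in size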)
[4] = qHTS assay to identify small molecule antagonists of the estrogen receptor alpha (ER-alpha) signaling pathway using the BG1 cell line - cell viability counter screen (AID 743081);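 note: compound given together with 17beta-estradiol as the ER stimulus; series mostly up to about 70 µM; nearly all actives have a fitted effect of over 45% in size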
Aromatase (Homo sapiens) = Aromatase (Homo sapiens) (UniProt P11511); assay: qHTS assay to identify aromatase inhibitors (AID 743083); note: series mostly up to about 70 µM; nearly all actives have a fitted effect of over 55% in size
Sequence of Aromatase (Homo sapiens) (P11511 whole entry, looked up): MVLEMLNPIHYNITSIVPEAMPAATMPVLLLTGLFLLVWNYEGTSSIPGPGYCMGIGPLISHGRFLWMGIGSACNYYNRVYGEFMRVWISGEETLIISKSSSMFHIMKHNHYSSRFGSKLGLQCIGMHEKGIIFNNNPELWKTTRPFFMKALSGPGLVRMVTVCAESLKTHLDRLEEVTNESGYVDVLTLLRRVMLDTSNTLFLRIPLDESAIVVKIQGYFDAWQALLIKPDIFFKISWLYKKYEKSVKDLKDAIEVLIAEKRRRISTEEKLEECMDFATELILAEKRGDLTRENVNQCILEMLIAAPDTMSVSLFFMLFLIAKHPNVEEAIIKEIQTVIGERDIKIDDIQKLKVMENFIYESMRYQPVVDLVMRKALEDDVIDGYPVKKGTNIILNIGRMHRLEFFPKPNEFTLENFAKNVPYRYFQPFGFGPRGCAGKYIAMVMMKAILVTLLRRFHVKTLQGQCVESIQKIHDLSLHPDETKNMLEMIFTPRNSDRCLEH

[5] = qHTS assay to identify aromatase inhibitors - cell viability counter screen (AID 743084);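 note: cells stimulated with testosterone during compound exposure; nearly all actives have a fitted effect of over 55% in size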
[6] = target: Aryl hydrocarbon receptor (Homo sapiens) (UniProt P35869); assay: qHTS assay to identify small molecule that activate the aryl hydrocarbon receptor (AhR) signaling pathway (AID 743085);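 note: HG2L7.5c1 human HepG2 liver cells with stably integrated DRE-driven firefly reporter; series mostly up to about 70 µM; nearly all actives have a fitted effect of over 15% in size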
Sequence of Aryl hydrocarbon receptor (Homo sapiens) (P35869 whole entry, looked up): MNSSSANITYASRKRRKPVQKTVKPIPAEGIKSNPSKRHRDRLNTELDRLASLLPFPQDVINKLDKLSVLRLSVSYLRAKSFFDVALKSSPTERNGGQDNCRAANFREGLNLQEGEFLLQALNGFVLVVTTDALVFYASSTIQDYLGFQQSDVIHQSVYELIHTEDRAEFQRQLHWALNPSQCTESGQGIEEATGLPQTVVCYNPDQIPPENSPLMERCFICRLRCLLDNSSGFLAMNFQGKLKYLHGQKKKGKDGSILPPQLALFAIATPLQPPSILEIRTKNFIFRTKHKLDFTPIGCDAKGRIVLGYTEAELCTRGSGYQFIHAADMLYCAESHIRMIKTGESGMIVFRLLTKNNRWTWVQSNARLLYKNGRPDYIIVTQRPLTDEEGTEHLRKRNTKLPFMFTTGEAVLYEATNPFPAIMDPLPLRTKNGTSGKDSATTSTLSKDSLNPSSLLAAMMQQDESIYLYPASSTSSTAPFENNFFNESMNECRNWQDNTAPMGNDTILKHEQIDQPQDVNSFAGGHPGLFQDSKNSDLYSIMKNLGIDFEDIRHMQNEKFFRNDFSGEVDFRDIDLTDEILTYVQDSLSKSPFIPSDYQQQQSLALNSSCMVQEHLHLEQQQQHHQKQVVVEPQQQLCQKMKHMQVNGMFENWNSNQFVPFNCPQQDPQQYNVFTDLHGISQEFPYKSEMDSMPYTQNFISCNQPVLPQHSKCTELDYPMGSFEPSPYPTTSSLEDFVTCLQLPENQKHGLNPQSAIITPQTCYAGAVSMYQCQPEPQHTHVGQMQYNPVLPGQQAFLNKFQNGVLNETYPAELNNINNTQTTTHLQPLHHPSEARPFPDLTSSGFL
Summary of the method: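 HepG2 cells (HG2L7.5c1) stably carrying a firefly luciferase reporter driven by 20 dioxin responsive elements were exposed to compound for 24 h at 37C after a 5 h settling period; luminescence rise (ONE-Glo) indicated activation.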

[7] = qHTS assay to identify small molecule that activate the aryl hydrocarbon receptor (AhR) signaling pathway - cell viability counter screen (AID 743086);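 note: HepG2 liver cells carrying the AhR DRE luciferase reporter; series mostly up to about 70 µM; nearly all actives have a fitted effect of over 45% in size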
Summary of the method: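 HepG2-AhR-luc (HG2L7.5c1) cells, 4000/well, were preincubated 5 h at 37C, exposed to compound in qHTS format for 24 hr at 37C, then given CellTiter-Fluor for 30 min; viability was read as fluorescence in the reporter wells.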

[8] = target: Peroxisome proliferator-activated receptor gamma (Homo sapiens) (UniProt P37231); assay: qHTS assay to identify small molecule agonists of the peroxisome proliferator-activated receptor gamma (PPARg) signaling pathway (AID 743094; active = well fitted activation curve with a large enough effect in the signal ratio in the repeat runs, not every such curve was filed as active; the % refers to the signal ratio)
Sequence of Peroxisome proliferator-activated receptor gamma (Homo sapiens) (P37231 whole entry, looked up): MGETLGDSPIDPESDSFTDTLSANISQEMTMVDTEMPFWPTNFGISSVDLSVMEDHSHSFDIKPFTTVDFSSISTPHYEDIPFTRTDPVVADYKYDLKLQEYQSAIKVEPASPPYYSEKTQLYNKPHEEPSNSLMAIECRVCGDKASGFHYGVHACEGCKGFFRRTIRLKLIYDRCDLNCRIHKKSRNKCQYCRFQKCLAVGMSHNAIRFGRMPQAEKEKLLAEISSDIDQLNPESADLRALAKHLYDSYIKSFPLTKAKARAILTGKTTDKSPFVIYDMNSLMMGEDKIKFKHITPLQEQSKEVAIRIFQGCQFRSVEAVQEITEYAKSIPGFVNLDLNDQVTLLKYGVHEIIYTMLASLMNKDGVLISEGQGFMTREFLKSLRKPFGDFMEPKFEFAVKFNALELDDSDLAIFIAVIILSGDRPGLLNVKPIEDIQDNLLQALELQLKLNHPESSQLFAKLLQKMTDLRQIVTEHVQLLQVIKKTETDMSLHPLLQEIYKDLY
Summary of the method: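 Agonism was assessed in a beta-lactamase reporter system, HEK293H cells with a stably integrated UAS-bla construct under PPARg control; the 17 h treatment at 37C preceded a 1 h room-temperature FRET substrate read.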

[9] = target: Peroxisome proliferator-activated receptor gamma (Homo sapiens) (UniProt P37231); assay: qHTS assay to identify small molecule antagonists of the peroxisome proliferator-activated receptor gamma (PPARg) signaling pathway (AID 743191; calls by dose curve; note: series mostly up to about 63 µM; nearly all actives have a fitted effect of over 30% in size)
Summary of the method: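 GeneBLAzer PPARg UAS-bla HEK293H cells carrying a UAS-driven beta-lactamase reporter were plated at 3000 cells/well, preincubated 5 h at 37C, then given compound for 17 h at 37C; LiveBLAzer B/G FRET substrate was read after 1 h at room temperature.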

[10] = qHTS assay to identify small molecule antagonists of the peroxisome proliferator-activated receptor gamma (PPARg) signaling pathway - cell viability counter screen (AID 743194); note: nearly all actives have a fitted effect of over 55% in size
Summary of the method: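 PPARg-UAS-bla HEK293H cells were plated, rested 5 h at 37 C, then treated with compounds plus rosiglitazone (50 nM final) for 17 h at 37 C; viability was then read by CellTiter-Glo luminescence after 30 min at room temperature.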

[11] = qHTS assay for small molecule agonists of the antioxidant response element (ARE) signaling pathway (AID 743202; active = well fitted activation curve with a large enough effect in the signal ratio in the repeat runs, not every such curve was filed as active; the % refers to the signal ratio; note: potency is the fitted concentration of half-maximal effect)
Summary of the method: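 Following a 16 h, 37 C exposure of reporter HepG2 cells (ARE-driven beta-lactamase, 2,000 cells/well) to compounds, FRET substrate was applied for 2 h at room temperature and fluorescence intensity recorded.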

[12] = qHTS assay for small molecule agonists of the antioxidant response element (ARE) signaling pathway - cell viability counter screen (AID 743203; calls by dose curve; note: nearly all actives have a fitted effect of over 55% in size)
Summary of the method: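 ATP content via CellTiter-Glo luminescence served as the viability measure. Cells: ARE-bla HepG2, 2,000 per well. Exposure: 16 hrs, 37C/5% CO2.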

[13] = qHTS assay for small molecule activators of the heat shock response signaling pathway - cell viability counter screen (AID 743209); note: nearly all actives have a fitted effect of over 50% in size
Summary of the method: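 Compounds dissolved in DMSO were added to overnight-plated HSE-bla HeLa cells and left 5 h at 37 C. Cell viability was quantified by luminescence using CellTiter-Glo.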

[14] = qHTS assay for small molecule activators of the heat shock response signaling pathway (AID 743210; active = well fitted activation curve with a large enough effect in the signal ratio in the repeat runs, with a control signal flat, not every such curve was filed as active; the % refers to the signal ratio; note: series mostly up to about 63 µM)
Summary of the method: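 Heat shock element–beta-lactamase HeLa reporter cells; qHTS with compounds for 5 h at 37 C; detection by FRET substrate fluorescence after 2.5 h at RT.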

[15] = target: Estrogen receptor (Homo sapiens) (UniProt P03372); assay: qHTS assay to identify small molecule antagonists of the estrogen receptor alpha (ER-alpha) signaling pathway (AID 743069; active = well fitted curve in the direction sought with a large enough effect in the signal ratio in the repeat runs, not every such curve was filed as active; the % refers to the signal ratio)
Sequence of Estrogen receptor (Homo sapiens) (P03372 whole entry, looked up): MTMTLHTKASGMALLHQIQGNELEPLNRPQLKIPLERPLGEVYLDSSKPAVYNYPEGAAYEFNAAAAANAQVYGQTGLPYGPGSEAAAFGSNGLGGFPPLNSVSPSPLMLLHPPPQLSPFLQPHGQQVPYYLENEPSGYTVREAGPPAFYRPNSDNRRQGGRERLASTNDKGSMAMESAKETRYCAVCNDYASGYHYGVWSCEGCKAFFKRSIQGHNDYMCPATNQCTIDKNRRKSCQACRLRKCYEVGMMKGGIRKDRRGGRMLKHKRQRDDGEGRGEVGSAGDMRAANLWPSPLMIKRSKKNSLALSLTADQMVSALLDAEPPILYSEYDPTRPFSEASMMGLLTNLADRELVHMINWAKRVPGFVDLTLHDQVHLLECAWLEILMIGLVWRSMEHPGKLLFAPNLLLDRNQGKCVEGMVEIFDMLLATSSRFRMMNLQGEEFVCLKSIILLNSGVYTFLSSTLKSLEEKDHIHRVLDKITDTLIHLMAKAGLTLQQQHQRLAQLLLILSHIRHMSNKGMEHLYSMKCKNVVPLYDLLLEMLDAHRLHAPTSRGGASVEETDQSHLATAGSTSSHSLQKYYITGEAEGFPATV
Summary of the method: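 A 17beta-estradiol challenge was applied right after compound transfer to ER-alpha-UAS-bla HEK293 cells previously kept in charcoal-stripped serum. Plates stood 18 hr at 37C and 5% CO2; fluorescence was read following 2 hr FRET substrate loading at room temperature.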

[16] = target: Estrogen receptor (Homo sapiens) (UniProt P03372); assay: qHTS assay to identify small molecule agonists of the estrogen receptor alpha (ER-alpha) signaling pathway (AID 743075; calls by dose curve;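 note: HEK293 GripTite cells with ER-alpha and UAS-driven beta-lactamase reporter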)
[17] = target: Estrogen receptor (Homo sapiens) (UniProt P03372); assay: qHTS assay to identify small molecule agonists of the estrogen receptor alpha (ER-alpha) signaling pathway using the BG1 cell line (AID 743079); note: nearly all actives have a fitted effect of over 20% in size
[18] = qHTS assay to identify small molecule antagonists of the estrogen receptor alpha (ER-alpha) signaling pathway using the BG1 cell line (AID 743080; calls by dose curve;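 note: BG1 cells stimulated with 17beta-estradiol alongside compound; series mostly up to about 70 µM; nearly all actives have a fitted effect of over 25% in size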)
Summary of the method: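 Luciferase inhibition measured with ONE-Glo after 30 min at RT in BG1Luc4E2 cells given test compounds and 17beta-estradiol for 21.5 h at 37 C; CellTiter-Fluor viability read in the same wells beforehand.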

SMILES	Potency [1]	Potency [2]	outcome [3]	outcome [4]	Potency (Aromatase (Homo sapiens))	Potency [5]	Potency [6]	Potency [7]	outcome [8]	outcome [9]	Potency [10]	Potency [11]	outcome [12]	outcome [13]	outcome [14]	Potency [15]	Potency [16]	Potency [17]	Potency [18]
C#CC(C)(O)CC(C)C (stereo unspecified)	inactive	inactive	inactive	inactive	inactive	inactive	inactive	inactive	inactive	inactive	inactive	inactive	inactive	inactive	inactive	–	–	–	–
C1C2OC2C2C1C1CC2C2OC12 (stereo unspecified)	inactive	inactive	inactive	inactive	inactive	inactive	inactive	inactive	inactive	–	inactive	inactive	inactive	inactive	inactive	–	–	–	–
CC(=O)NC(Cc1ccccc1)C(=O)O (stereo unspecified)	inactive	inactive	inactive	inactive	inactive	inactive	inactive	inactive	inactive	inactive	–	–	inactive	inactive	inactive	inactive	inactive	inactive	inactive
COc1ccc(COC=O)cc1	inactive	inactive	inactive	inactive	inactive	inactive	inactive	inactive	inactive	–	inactive	inactive	–	inactive	–	inactive	inactive	inactive	inactive
OCc1ccccn1	inactive	inactive	inactive	inactive	inactive	inactive	inactive	inactive	inactive	inactive	–	11.9 µM (active)	–	inactive	inactive	–	inactive	inactive	inactive
CCCCc1ccc(N)cc1	inactive	inactive	inactive	inactive	inactive	inactive	inactive	inactive	inactive	–	–	inactive	–	inactive	inactive	inactive	inactive	–	–
CCCCOCC(C)OCC(C)O (stereo unspecified)	inactive	inactive	inactive	inactive	inactive	inactive	inactive	inactive	inactive	inactive	inactive	inactive	–	inactive	inactive	inactive	inactive	inactive	inactive
CC(C)[C@H](N)C(=O)OCCOCn1cnc2c(=O)[nH]c(N)nc21	inactive	inactive	inactive	inactive	inactive	inactive	inactive	inactive	inactive	–	–	inactive	inactive	inactive	inactive	inactive	inactive	inactive	inactive
COc1nc(C)nc(N)n1	inactive	inactive	inactive	inactive	inactive	inactive	inactive	–	inactive	–	inactive	inactive	inactive	inactive	inactive	inactive	inactive	–	inactive
O=[N+]([O-])c1ccc(CCO)cc1	inactive	inactive	inactive	inactive	inactive	inactive	inactive	inactive	inactive	–	inactive	inactive	inactive	inactive	inactive	inactive	inactive	inactive	inactive
Cc1cc(C)cc(OCC2CNC(=O)O2)c1 (stereo unspecified)	inactive	inactive	inactive	inactive	inactive	inactive	inactive	inactive	inactive	–	–	inactive	inactive	inactive	inactive	inactive	inactive	inactive	inactive
CC(=O)O[C@H](CC(=O)[O-])C[N+](C)(C)C	inactive	inactive	inactive	inactive	inactive	inactive	inactive	–	inactive	–	inactive	–	inactive	inactive	inactive	inactive	inactive	inactive	inactive
CC(C)(O)C(=O)c1ccc(OCCO)cc1	inactive	inactive	–	inactive	inactive	inactive	inactive	inactive	inactive	–	–	inactive	inactive	inactive	inactive	inactive	inactive	inactive	inactive
CCCCCCC(CCCCCCCCCCC(=O)OCC(COC(C)=O)OC(C)=O)OC(C)=O (stereo unspecified)	inactive	inactive	inactive	inactive	inactive	inactive	inactive	inactive	–	–	inactive	–	inactive	inactive	inactive	inactive	inactive	inactive	inactive
COCc1ccc(COC)cc1	inactive	inactive	inactive	inactive	inactive	inactive	inactive	inactive	inactive	inactive	inactive	inactive	–	inactive	inactive	inactive	inactive	inactive	inactive
COc1cc(CCC(C)=O)ccc1O	inactive	inactive	inactive	inactive	inactive	inactive	inactive	–	inactive	–	inactive	–	inactive	inactive	inactive	–	–	–	–
